Compound activity: PubChem, National Center for Advancing Translational Sciences (NCATS)
NS1 inh: inhibitors of influenza NS1 protein function | AID 2326 | Potency, µM (titrated, usually from 46.1 µM), for inactives: at the highest dose activity, positive = more growth | actives 0.4% (n = 270,000); calls by dose curve; also: actives are rising curves; nearly all actives have a fitted effect of over 50% in size
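Growth recovery, yeast-based: influenza A NS1 expressed in S. cerevisiae causes slow growth, and suppressors are detected by OD600. The parent strain without NS1 is used as positive control.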
Pf growth 48h: P. falciparum growth inhibition at 48 hours (one generation); P. falciparum luciferase growth in erythrocytes, 48 h; Potency, µM (top dose mostly 28.7 µM), for inactives: at the highest dose activity change, negative = inhibition, usual class: inhibitors; actives 5.9% (n = 310,000); AID 504832; also: % is scaled to controls: 0 for no effect and ±100 for the full control effect
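First compound was added to culture medium, then infected red cells at 0.1% parasitemia and 2% hematocrit (final). After incubation at 37 C under 5% CO2, luciferase detection reagent was dispensed and light output recorded.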
SARS PLpro yeast: SARS-CoV PLP inhibition in yeast; S. cerevisiae expressing SARS-CoV PLpro, growth rescue; Potency, µM (top dose mostly 32.9 µM), for the others: top-dose activity, positive = growth rescue, most hits filed as activators; actives 0.19% (n = 330,000); AID 485353; calls by dose curve; also: 0% is about no effect; nearly all actives have a fitted effect of over 55% in size
Pf growth 96h: inhibits malaria parasite growth, 96 h. P. falciparum luciferase reporter growth, 96 h. Potency, µM (titrated, usually from 28.7 µM), for the others: at the highest dose activity change, negative = inhibition, actives largely listed as inhibitors. actives 6.9% (n = 320,000); also: % is scaled to controls: 0 for no effect and ±100 for the full control effect
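P. falciparum expressing integrated firefly luciferase, in erythrocytes at 2% hematocrit, 0.05% parasitemia, incubated with compounds 96 h at 37 C, 5% CO2. Growth inhibition read as loss of luminescence; two-generation exposure targets delayed-death apicoplast inhibitors.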
Numbers without * were called inactive; i = inactive; u = inconclusive; x = no result given; [ ] = another dose, or the depositor's remark. An excerpt weighted towards active compounds, which were near 10% of everything screened. Unless noted, calls follow the shape of the dose curve; as a rule, active = well fitted inhibition curve with a large enough effect; inconclusive = small, poorly fitted or top-dose-only effect, or another doubt; inactive = no such curve, though single readings can be large or run the other way. Potency is read from the fitted curve at half-maximal effect.

SMILES	NS1 inh	Pf growth 48h	SARS PLpro yeast	Pf growth 96h
C[C@H](NS(=O)(=O)c1ccccc1F)C(=O)OCC(=O)Nc1ccc2c(c1)OCCO2	x	x	-2%	x
CCN(CC)S(=O)(=O)c1ccc2c(c1)nc(CCC(=O)Nc1ccc3c(c1)OCO3)n2CC	-12%	u	-1%	6.6µM*
CCOC(=O)Cn1c(=O)c2c(nc(N3CCCCC3)n2Cc2ccccc2)n(C)c1=O	-26%	5.2µM*	12%	u
Cc1nn(C(C)C(=O)NCCc2cccs2)c(=O)c2nn(-c3ccccc3)c(C)c12 (stereo unspecified)	-10%	11%	-3%	13µM*
CCCCOc1ccc(Nc2nc(C)cc(C)c2C#N)cc1	1%	7%	-4%	10µM*
COc1ccccc1S(=O)(=O)Cc1ccc(C(=O)N2CCN(c3ccc(C)cc3)C(C)C2)o1 (stereo unspecified)	-26%	12µM*	0%	u
O=C(CC(c1ccccc1)c1ccco1)Nc1nccs1 (stereo unspecified)	-21%	10µM*	16%	9.3µM*
c1ccc(Cn2nnnc2C(c2cccnc2)N2CCN(c3ccccc3)CC2)cc1 (stereo unspecified)	-154%	13µM*	-12%	x
CCn1nc(C)cc1C(=O)N1CCCC(C(=O)c2ccc(OC)cc2C)C1 (stereo unspecified)	-4%	-9%	1%	-3%
Cc1ccc(-c2cc(-c3ccco3)c3c(N)c(C(=O)NN)oc3n2)cc1	u	4.7µM*	-2%	u
COc1ccc(CCc2cc(OC)cc(=O)o2)cc1	-3%	9%	0%	1.9µM*
S=C(NCc1ccccc1)N1CCn2cccc2C1c1ccncc1 (stereo unspecified)	x	5%	-1%	u
COc1ccccc1NC(C)=O	0%	8%	5%	72%
O=C(CC(=O)N/N=C\c1c(Cl)cccc1Cl)NCc1ccccc1	9%	6%	1%	1µM*
CC(=O)c1ccc(S(=O)(=O)N2CCN(c3nc(-c4cccnc4)nc4ccccc34)CC2)cc1	x	8.3µM*	-5%	u
Cc1ccc(CN2CCN(CC(=O)N3CCC4(CC3)OCCO4)C2=O)cc1	-6%	x	1%	3.7µM*
Cc1cc(NC(=O)CN2C(=O)NC(C)(c3ccc(Cl)cc3Cl)C2=O)no1 (stereo unspecified)	x	x	-18%	x
O=C(CC1Sc2ccccc2NC1=O)Nc1cccc(-c2nnc3n2CCCCC3)c1 (stereo unspecified)	-4%	9.3µM*	3%	13µM*
Cc1cccc(C(=O)NCC(=O)N2CCN(S(=O)(=O)c3ccc4c(c3)OCCO4)CC2)c1	x	u	2%	-24%
O=C(CCl)Nc1ccc(S(=O)(=O)Nc2nccs2)cc1	4%	2.3µM*	0%	1.5µM*
Cc1ccc(-c2nc(CSCC(=O)NCCCN3CCOCC3)c(C)o2)cc1	-9%	37%	3%	x
O=c1[nH]c(N/N=C/c2cc3c(cc2[N+](=O)[O-])OCO3)nc2ccccc12	4%	37%	-2%	u
COc1ccc(Cl)cc1NC(=O)c1[nH]nc(OC)c1[N+](=O)[O-]	-2%	-10%	-3%	-10%
O=C(Nc1cccc(-c2cn3c(n2)SCC3)c1)c1ccc(Br)o1	x	17%	-3%	0.74µM*
Cc1ccc(S(=O)(=O)NCC(=O)N(CC(=O)NCC2CCCO2)Cc2ccco2)cc1 (stereo unspecified)	4%	19%	1%	i
SMILES	NS1 inh	Pf growth 48h	SARS PLpro yeast	Pf growth 96h
S=C(NCc1ccccc1)N1CCn2cccc2C1c1cccnc1 (stereo unspecified)	x	4.7µM*	0%	4.7µM*
Cc1cc2occ(CC(=O)N(C)CC(=O)Nc3cccc(F)c3)c2cc1C	-37%	47%	x	34%
CCCCOc1ccc(CSC2=NCCN2)cc1[N+](=O)[O-]	0%	u	-7%	13µM*
CCOC(=O)c1[nH]c2cc(OC)c(OC)cc2c1NC(=O)CN1CCN(c2ccc(OC)cc2)C(C)C1 (stereo unspecified)	-47%	9.3µM*	-27%	x
Cc1ccc2c(c1)NC(=O)C(CC(=O)NCCN(C)C)O2 (stereo unspecified)	-2%	x	-3%	1.7µM*
CCN(CC)c1ccc(N=Cc2c(O)n(-c3ccc(OC)cc3)c(=O)[nH]c2=O)cc1	0%	x	-1%	10µM*
NC1=NC(=O)/C(=C/c2cccc(F)c2)S1	1%	4%	2%	0%
CCN(CC(=O)Nc1c(F)cccc1F)C(=O)c1ccc(NC(=O)CC2SC(N3CCCC3)=NC2=O)cc1 (stereo unspecified)	x	0%	4%	13µM*
CC1Cc2ccccc2N1Cc1cc(=O)c(OCC(=O)NCCc2ccccc2)co1 (stereo unspecified)	x	13µM*	-3%	u
O=C1COc2cc(S(=O)(=O)NCc3ccco3)c(Cl)cc2N1	x	u	1%	-5%
CCCn1nc(C(=O)NNC(=O)Cc2ccc(S(=O)(=O)N3CCOCC3)s2)c2ccccc2c1=O	x	12µM*	-10%	u
CN(C)C(CNC(=O)c1ccc(C(F)(F)F)cc1)c1ccco1 (stereo unspecified)	13%	17%	1%	35%
CC(=O)c1ccc(NC(=O)C2CCCN(S(=O)(=O)c3c(C)[nH]c(=O)[nH]c3=O)C2)cc1 (stereo unspecified)	x	157%	0%	4.1µM*
CCOC(=O)N1CCc2c(sc(NC(=O)C3=COCCO3)c2C(N)=O)C1	6%	u	-3%	u
Cc1ccc(S(=O)(=O)N2CCOCC2)cc1C(=O)Nc1ccc(-c2cn3ccsc3n2)cc1	u	9.3µM*	0%	-11%
CCOC(=O)CN1C(c2ccc(O)cc2)Nc2ccc(Br)cc2C1c1ccccc1 (stereo unspecified)	-10%	u	-38%	3.3µM*
COc1ccccc1N1CCN(Cc2ccc(O)c3ncccc23)CC1	-53%	2.6µM*	14%	x
CCC(CO)Oc1cc(NCc2ccc(C(C)(C)C)cc2)c2ncn(C(C)C)c2c1 (stereo unspecified)	x	x	4%	x
CC(C(=O)NC1CCCC1)N1C(=O)c2cccc3cccc1c23 (stereo unspecified)	-6%	u	-3%	2.3µM*
c1ccc2[nH]c(CCCc3nc4ccccc4[nH]3)nc2c1	9%	u	-8%	13µM*
O=C(O)C1CC=CCC1C(=O)Nc1ccc(S(=O)(=O)N2CCCc3ccccc32)cc1 (stereo unspecified)	u	-1%	1%	10µM*
COC(=O)c1ccc(CNC(=O)Cn2cnc3c(OCc4ccccc4)ncnc32)cc1	x	x	1%	x
Cc1ccc2cc(CN(Cc3ccc(F)cc3)Cc3nnnn3C3CCCC3)c(=O)[nH]c2c1	-25%	3.7µM*	-1%	51%
CCCCn1c(=O)n(CC(O)c2ccccc2)c(=O)c2c1ncn2C1CCCC1 (stereo unspecified)	u	2.9µM*	-22%	u
CN(C)S(=O)(=O)c1ccc(C(=O)Oc2cc(=O)[nH]c3ccccc23)cc1	-32%	12%	7%	8.3µM*
SMILES	NS1 inh	Pf growth 48h	SARS PLpro yeast	Pf growth 96h
Cc1ccc(C(=O)N/C(=C/c2ccc(-c3cccc([N+](=O)[O-])c3)o2)C(=O)NC(C)(C)C)cc1	12%	-4%	0%	67%
O=C(c1cc(F)ccc1F)C1CCCN(Cc2cccn2-c2ccccn2)C1 (stereo unspecified)	2%	u	4%	u
COc1ccc(-c2cnnc(N/N=C/c3ccc(O)cc3)n2)cc1	x	-4%	0%	13%
Cc1ccc(NC(=O)c2cc(C(C)(C)C)nn2Cc2ccccc2)cc1	-2%	8.3µM*	-2%	9.3µM*
C=CCn1c(SCC(=O)Nc2cc(OC)c(NC(=O)c3ccco3)cc2OC)nnc1-c1ccncc1	16%	24%	-6%	u
CCC(NC(=O)NC1CCCCC1)c1ccccc1 (stereo unspecified)	-1%	7%	-1%	i
CCOC(=O)Nc1ccc(C(=O)c2ccncc2)cc1	-3%	0%	-1%	u
COc1ccc(C2SCC(=O)N2c2ccc(OC)cc2)cc1 (stereo unspecified)	5%	3%	2%	374%
